# Results reported in PubChem BioAssay (EPA / NIEHS).
# Active and inactive are the calls of the source. The calls were made as follows: active = hit-call score of the fitted dose curve at least 0.9, where 1 is the maximum; inactive = score below 0.9.
# Read-out: MYC, MYC (gene 4609)
# Assay: LTEA_HepaRG_MYC: Life Technologies and Expression Analysis (LTEA) Assay for MYC using HepaRG (AID 2283518)
# Conditions: mRNA level, 48 h; actives raise or lower the signal
# How it was run: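 HepaRG, ~100,000 cells/well, collagen I; 48 h plating; serum-free induction medium; 48 h dosing, duplicate, 100 uM top, half-log, 0.5% DMSO; total RNA → qRT-PCR MYC; gain/loss fit vs DMSO.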
row,Structure (SMILES),outcome
1,O=C1O[C@H]([C@H](O)CO)C(O)=C1O,inactive
2,Oc1ccccc1O,inactive
3,O=Cc1ccccc1C=O,inactive
4,Cc1cn([C@H]2C=C[C@@H](CO)O2)c(=O)[nH]c1=O,inactive
5,NC1CCCCC1,inactive
6,O=C(NS(=O)(=O)/C=C/c1cccs1)c1ccc(F)cc1Br,inactive
7,O=C1NC(=O)C(c2ccccc2)(c2ccccc2)N1,inactive
8,S=c1[nH]c2ccccc2s1,inactive
9,CCCCCCCCCC[N+](C)(C)[O-],inactive
10,CC(=O)CC(c1ccccc1)c1c(O)c2ccccc2oc1=O (stereo not given),inactive

# Read-out: matrix metalloproteinase-3 (MMP3), MMP3 (gene 4314)
# Assay: LTEA_HepaRG_MMP3: Life Technologies and Expression Analysis (LTEA) Assay for matrix metalloproteinase-3 (MMP3) using HepaRG (AID 2283519)
# Conditions: mRNA level, 48 h; actives raise or lower the signal
# How it was run: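 Fluidigm-based TaqMan qRT-PCR, normalized to ACTB, GAPDH and POLR2A and fitted bidirectionally versus 0.5% DMSO, measured transcript levels. Treatment: duplicate 48 h exposures of HepaRG cells, ~100,000/well, to eight half-log concentrations topping at 100 uM.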
Structure (SMILES),outcome,AC50
NC(=Nc1ccccc1)Nc1ccccc1,inactive,
CC(COCC(C)OC(=O)c1ccccc1)OC(=O)c1ccccc1 (stereo not given),inactive,
CCCCCCCCCCCCCCOS(=O)(=O)O,inactive,
CC(C)NCC(O)c1ccc(O)c(O)c1 (stereo not given),inactive,
CC(C)(O)c1ccc(CNC(=O)c2cccnc2Oc2ccc(F)cc2)cc1,,73.2 µM (active)
CC(C)(C)c1ccccc1,inactive,
COC(=O)[C@H]1[C@H]2C[C@@H]3c4[nH]c5cc(OC)ccc5c4CCN3C[C@H]2C[C@@H](OC(=O)c2cc(OC)c(OC)c(OC)c2)[C@@H]1OC,inactive,
COc1ccc(C(=O)Nc2nc3ccccc3c(NCc3ccccc3)c2C#N)cc1,,9.92 µM (active)
CN(C)C(=O)NC1(c2ccccc2)CCN(CC[C@@]2(c3ccc(F)c(F)c3)CN(C(=O)c3ccccc3)CCO2)CC1,inactive,
CC(=O)O,inactive,
C/C=C/C=C/C(=O)O,inactive,
CC(N)=O,inactive,
CCc1cc(C2=C(C(=O)O)N(c3ccccc3C(F)(F)F)S(=O)(=O)c3ccccc32)cc2c1OCO2,,50 µM (active)
Nc1nc(=S)c2[nH]cnc2[nH]1,inactive,
CCc1nc(N)nc(N)c1-c1ccc(Cl)cc1,inactive,
O=C(Oc1ccccc1)c1cccc(C(=O)Oc2ccccc2)c1,inactive,
CCCC[C@H]1CN(CC2CCOCC2)C(=O)OC12CCN(C1(C)CCN(C(=O)c3c(C)ncnc3C)CC1)CC2,inactive,
CC(C)c1cccc(C(C)C)c1NC(=O)NS(=O)(=O)c1cc(C(C)(C)O)co1,inactive,
O=C1c2c(O)cccc2Cc2cccc(O)c21,inactive,
O=C1O[C@H]([C@H](O)CO)C(O)=C1O,inactive,
Oc1ccccc1O,inactive,
O=Cc1ccccc1C=O,inactive,
Cc1cn([C@H]2C=C[C@@H](CO)O2)c(=O)[nH]c1=O,inactive,
CN(C)C(=O)NC1(c2ccccc2)CCN(CCC[C@]2(c3ccc(Cl)c(Cl)c3)CCCN(C(=O)c3ccccc3)C2)CC1,,18.2 µM (active)
NC1CCCCC1,inactive,
O=C(NS(=O)(=O)/C=C/c1cccs1)c1ccc(F)cc1Br,inactive,
O=C1NC(=O)C(c2ccccc2)(c2ccccc2)N1,inactive,
S=c1[nH]c2ccccc2s1,inactive,
CCCCCCCCCC[N+](C)(C)[O-],inactive,
CC(=O)CC(c1ccccc1)c1c(O)c2ccccc2oc1=O (stereo not given),inactive,
